# Compounds without any hit were thinned out: in the full panel of roughly 79,000, 15% have a hit. A number with no mark means an inactive call. Calls of active or inactive are those of the source. Rule as the data show it: active = growth inhibition above about 70%; inactive = the rest.
# Columns and labels:
# [1] = NCI Yeast Anticancer Drug Screen. Data for the rad52 strain (AID 147);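 also: 0% = growth of vehicle-treated control cultures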; conditions: S. cerevisiae rad52 mutant growth inhibition, active compounds read high
# Summary of the method: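 Measured: yeast growth inhibition. System: strain with a defined DNA damage repair alteration. Reference: vehicle-treated control cultures.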
# [2] = NCI Yeast Anticancer Drug Screen. Data for the wt1 strain (AID 149);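 also: 0% = growth of vehicle-treated wt1 cultures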; conditions: S. cerevisiae wt1 strain (SPY 50644) growth inhibition, active compounds read high
# Summary of the method: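 Vehicle-normalised growth inhibition; strain wt1; compound exposure.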
# [3] = NCI Yeast Anticancer Drug Screen. Data for the rad50EPP+ strain (AID 151);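 also: 0% = growth of vehicle-treated control cultures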; conditions: S. cerevisiae rad50 mutant strain, active compounds read high
# Summary of the method: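 One strain with a rad50 alteration (rad50EPP+) was compound-treated, its growth then compared to that of vehicle controls.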
# [4] = NCI Yeast Anticancer Drug Screen. Data for the mgt1 strain (AID 153); conditions: S. cerevisiae mgt1 mutant growth inhibition, active compounds read high
# Summary of the method: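 After exposure of the mgt1 yeast mutant to compound, growth was measured and reported as inhibition compared with vehicle controls.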
# [5] = NCI Yeast Anticancer Drug Screen. Data for the rad50 strain (AID 155);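 also: 0% = growth of vehicle-only cultures of the same strain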; conditions: S. cerevisiae rad50 strain growth inhibition, active compounds read high
# Summary of the method: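 A DNA repair-deficient yeast mutant serves as the test organism; compound-induced growth inhibition is calculated against vehicle-treated cells.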
# [6] = NCI Yeast Anticancer Drug Screen. Data for the mec2-1 strain (AID 157); conditions: S. cerevisiae mec2-1 strain, active compounds read high
# Summary of the method: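 Test agents were screened against the mec2-1 yeast strain, with defined DNA repair or cell cycle alteration. Growth was scored as inhibition against vehicle-only controls.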
# [7] = NCI Yeast Anticancer Drug Screen. Data for the rad14 strain (AID 159);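 also: 0% = growth of vehicle-treated control cultures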; conditions: S. cerevisiae rad14 strain growth inhibition, active compounds read high
# Summary of the method: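 Vehicle-treated cultures served as the baseline for growth inhibition of a DNA repair-mutant yeast strain exposed to each compound.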
# [8] = NCI Yeast Anticancer Drug Screen. Data for the sgs1 mgt1 strain (AID 161);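 also: 0% = growth of cultures given vehicle only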; conditions: S. cerevisiae sgs1 mgt1 strain, active compounds read high
# Summary of the method: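 Mutant yeast exposed to compound; growth scored against vehicle-only wells.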
# [9] = NCI Yeast Anticancer Drug Screen. Data for the CLN2oe strain (AID 163);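 also: 0% = growth of vehicle-only control cultures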; conditions: S. cerevisiae CLN2oe strain, active compounds read high
# Summary of the method: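 Here, growth inhibition in a cell-cycle-altered yeast strain after compound exposure was quantified against vehicle control growth.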
# [10] = NCI Yeast Anticancer Drug Screen. Data for the cln2 rad14 strain (AID 165);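 also: 0% = growth equal to vehicle treated cultures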; conditions: S. cerevisiae cln2 rad14 strain, active compounds read high
# Summary of the method: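 Growth of compound-exposed yeast (cln2 rad14 genotype) measured and expressed as inhibition relative to vehicle.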
# [11] = NCI Yeast Anticancer Drug Screen. Data for the bub3 strain (AID 167); conditions: S. cerevisiae bub3 mutant strain, active compounds read high
# Summary of the method: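 Inhibition values come from growth of compound-treated mutant yeast normalised to vehicle-treated controls.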
# [12] = NCI Yeast Anticancer Drug Screen. Data for the wt2 strain (AID 169);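 also: 0% = growth of vehicle-treated yeast cultures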; conditions: S. cerevisiae wt2 strain growth inhibition, active compounds read high
# Summary of the method: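 Genetically defined yeast strains from a DNA-repair/cell-cycle panel were used. Compound-exposed yeast growth was measured, and the inhibition was calculated relative to vehicle treatment.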
# [13] = NCI Yeast Anticancer Drug Screen. Data for the mlh1 strain (AID 171);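 also: 0% = growth of vehicle-treated control cultures of the same strain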; conditions: S. cerevisiae mlh1 strain growth inhibition, active compounds read high
# Summary of the method: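 Here the genetically defined yeast mutant is grown with each compound, and the extent to which its growth falls below that of vehicle-exposed cells is reported.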
# [14] = NCI Yeast Anticancer Drug Screen. Data for the sgs1 strain (AID 173);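 also: 0% = growth of vehicle-only control cultures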; conditions: S. cerevisiae sgs1 mutant, active compounds read high
# Summary of the method: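 Relative growth inhibition, referenced to vehicle, was determined in a yeast strain with a defined alteration affecting DNA damage repair or cell cycle control after compound exposure.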
# [15] = NCI Yeast Anticancer Drug Screen. Data for the mlh1 rad18 strain (AID 175); conditions: S. cerevisiae mlh1 rad18 strain growth inhibition, active compounds read high
# Summary of the method: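 In this whole-cell yeast screen, a strain with altered DNA damage repair is challenged with compound, and its growth is measured against matched vehicle-treated controls.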
# [16] = NCI Yeast Anticancer Drug Screen. Data for the rad18 strain (AID 177); conditions: S. cerevisiae rad18 mutant growth inhibition, active compounds read high
# Summary of the method: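 Screen uses a yeast strain with a defined lesion in DNA damage repair; compound effect is read as loss of growth compared to untreated vehicle cultures.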
# [17] = at 5.0 µM (retest, dose inferred, filed as 0.5)
# [18] = at 50.0 µM (retest, dose inferred, filed as 5.0)
structure (smiles),measurement,setting,value
CCCCCCNCCCNc1c2cc(OC)ccc2nc2cccc([N+](=O)[O-])c12,growth inhibition,[1]; at 1.2 µM,8%
same,growth inhibition,[1]; at 3.7 µM,25%
same,growth inhibition,[1]; at 11.0 µM,73% (active)
same,growth inhibition,[1]; at 33.0 µM,93% (active)
same,growth inhibition,[1]; at 100.0 µM,97% (active)
same,growth inhibition,[2]; at 1.2 µM,1%
same,growth inhibition,[2]; at 3.7 µM,1%
same,growth inhibition,[2]; at 11.0 µM,9%
same,growth inhibition,[2]; at 33.0 µM,59%
same,growth inhibition,[2]; at 100.0 µM,96% (active)
same,growth inhibition,[3]; at 1.2 µM,2%
same,growth inhibition,[3]; at 3.7 µM,5%
same,growth inhibition,[3]; at 11.0 µM,20%
same,growth inhibition,[3]; at 33.0 µM,60%
same,growth inhibition,[3]; at 100.0 µM,92% (active)
same,growth inhibition,[4]; at 1.2 µM,0%
same,growth inhibition,[4]; at 3.7 µM,0%
same,growth inhibition,[4]; at 11.0 µM,10%
same,growth inhibition,[4]; at 33.0 µM,81% (active)
same,growth inhibition,[4]; at 100.0 µM,98% (active)
same,growth inhibition,[5]; at 1.2 µM,5%
same,growth inhibition,[5]; at 3.7 µM,15%
same,growth inhibition,[5]; [17],35%
same,growth inhibition,[5]; at 11.0 µM,66%
same,growth inhibition,[5]; at 33.0 µM,92% (active)
same,growth inhibition,[5]; [18],97% (active)
same,growth inhibition,[5]; at 50.0 µM,94.6% (active)
same,growth inhibition,[5]; at 100.0 µM,96% (active)
same,growth inhibition,[6]; at 1.2 µM,-1%
same,growth inhibition,[6]; at 3.7 µM,4%
same,growth inhibition,[6]; [17],9%
same,growth inhibition,[6]; at 11.0 µM,73% (active)
same,growth inhibition,[6]; at 33.0 µM,94% (active)
same,growth inhibition,[6]; [18],98% (active)
same,growth inhibition,[6]; at 50.0 µM,96.4% (active)
same,growth inhibition,[6]; at 100.0 µM,99% (active)
same,growth inhibition,[7]; at 1.2 µM,7%
same,growth inhibition,[7]; at 3.7 µM,55%
same,growth inhibition,[7]; at 11.0 µM,96% (active)
same,growth inhibition,[7]; at 33.0 µM,99% (active)
same,growth inhibition,[7]; at 100.0 µM,99% (active)
same,growth inhibition,[8]; [17],88% (active)
same,growth inhibition,[8]; [18],97% (active)
same,growth inhibition,[8]; at 50.0 µM,95.7% (active)
same,growth inhibition,[9]; at 1.2 µM,-8%
same,growth inhibition,[9]; at 3.7 µM,-13%
same,growth inhibition,[9]; at 11.0 µM,-9%
same,growth inhibition,[9]; at 33.0 µM,53%
same,growth inhibition,[9]; at 100.0 µM,96% (active)
same,growth inhibition,[10]; [17],77% (active)
same,growth inhibition,[10]; [18],99% (active)
same,growth inhibition,[10]; at 50.0 µM,98.8% (active)
same,growth inhibition,[11]; at 1.2 µM,-6%
same,growth inhibition,[11]; at 3.7 µM,-13%
same,growth inhibition,[11]; [17],-3%
same,growth inhibition,[11]; at 11.0 µM,-18%
same,growth inhibition,[11]; at 33.0 µM,34%
same,growth inhibition,[11]; [18],96% (active)
same,growth inhibition,[11]; at 50.0 µM,92.7% (active)
same,growth inhibition,[11]; at 100.0 µM,95% (active)
same,growth inhibition,[12]; at 1.2 µM,0%
same,growth inhibition,[12]; at 3.7 µM,0%
same,growth inhibition,[12]; at 11.0 µM,12%
same,growth inhibition,[12]; at 33.0 µM,81% (active)
same,growth inhibition,[12]; at 100.0 µM,98% (active)
same,growth inhibition,[13]; at 1.2 µM,4%
same,growth inhibition,[13]; at 3.7 µM,2%
same,growth inhibition,[13]; at 11.0 µM,16%
same,growth inhibition,[13]; at 33.0 µM,86% (active)
same,growth inhibition,[13]; at 100.0 µM,98% (active)
same,growth inhibition,[14]; at 1.2 µM,21%
same,growth inhibition,[14]; at 3.7 µM,65%
same,growth inhibition,[14]; at 11.0 µM,88% (active)
same,growth inhibition,[14]; at 33.0 µM,95% (active)
same,growth inhibition,[14]; at 100.0 µM,98% (active)
same,growth inhibition,[15]; [17],73% (active)
same,growth inhibition,[15]; [18],97% (active)
same,growth inhibition,[15]; at 50.0 µM,97.2% (active)
same,growth inhibition,[16]; at 1.2 µM,89% (active)
same,growth inhibition,[16]; at 3.7 µM,93% (active)
same,growth inhibition,[16]; at 11.0 µM,93% (active)
same,growth inhibition,[16]; at 33.0 µM,95% (active)
same,growth inhibition,[16]; at 100.0 µM,98% (active)
